# Values without a mark were called inactive. Records with an inconclusive call do not appear. Where a call stands in place of a potency, no number is given. The source made the active and inactive calls. Unless noted, the call rests on the fitted dose curve; in most records, active means well fitted curve in the direction sought with a large enough effect; inconclusive means small, poorly fitted or top-dose-only effect, or another doubt; inactive means no such curve, though single readings can be large; an effect the other way counts as inactive or inconclusive.
# Columns and labels:
# [1] = target: Lysosomal acid glucosylceramidase (Homo sapiens) (UniProt P04062); assay: Glucocerebrosidase-p2 (AID 348; in the data active means potency below about 10 µM; further: potency means the concentration at half of the fitted maximal effect); details: purified GBA, blue fluorogenic substrate, 40 min
# Summary of the method: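 Compounds titrated from 0.6 nM upwards against 0.2 nM enzyme in pH 5.9 citric acid/KH2PO4, taurocholate, tween-20; blue fluorogenic substrate 80 uM, 40 min room temperature, stopped and read Ex 365/Em 440 for AC50.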
# [2] = target: Cytochrome P450 3A4 (Homo sapiens) (UniProt P08684); assay: qHTS Assay for Inhibitors and Substrates of Cytochrome P450 3A4 (AID 884); details: recombinant CYP3A4, Luciferin-PPXE luminescence; series mostly up to 57.1 µM; further: nearly all actives have a fitted effect of over 50% in size; further: potency means the concentration at half of the fitted maximal effect
# Summary of the method: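 20 nM human CYP3A4 with 25 uM Luciferin-PPXE (at KM) in 200 mM KPO4, preincubated 10 min with compound; NADPH regeneration started a 60 min RT reaction. Luciferin detected by luminescence, normalized to 57 uM ketoconazole as full inhibition.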
# [3] = Confirmation and Secondary Assay for Modulators of Hemoglobin Beta Chain Splicing at IVS2 654 locus (AID 910); details: HeLa EGFP-654 splicing reporter, GFP fluorescence, 48 h; series mostly up to 46.1 µM;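 further: per-well total GFP intensity by laser scanning cytometry after 2-day treatment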
# Summary of the method: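 HeLa cells stably carrying EGFP interrupted by mutant beta-globin IVS2-654 intron (CMV-driven) were treated with compound for 2 days at 37C; corrected splicing was scored as total peak GFP intensity per well (488 nm excitation, 500-520 nm emission).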
# [4] = Confirmation and Secondary Assay for Modulators of Hemoglobin Beta Chain Splicing at IVS2 705 locus (AID 930); details: HeLa EGFP-705 splicing reporter, GFP fluorescence, 48 h; series mostly up to 46.1 µM;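 further: HeLa cells stably expressing the EGFP-705 splicing reporter; GFP fluorescence per well restored by corrected splicing of the IVS2-705 intron in EGFP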
# Summary of the method: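 First, HeLa EGFP-705 cells are seeded at 500/well in Optimem with 2% FCS and left overnight. Next, compound or DMSO is added for 2 days. Finally wells are laser-scanned and total peak GFP intensity scored.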
# [5] = target: Rap guanine nucleotide exchange factor 3 (Homo sapiens) (UniProt O95398); assay: Confirmatory qHTS for antagonist of cAMP-regulated guanine nucleotide exchange factor 3 (EPAC1) (AID 1645880); details: EPAC1 Rap1B-BODIPY-GDP exchange, fluorescence; series mostly up to 115 µM; further: nearly all actives have a fitted effect of over 55% in size
# Summary of the method: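 Nucleotide exchange uses 100 nM EPAC1, 250 nM RAP1B-BODIPY-GDP and 50 uM GDP, with compounds in a concentration-titration series. After 5 min at room temperature, fluorescence (480 nm ex/540 nm em) is read every 5 min for 30 min. Data are normalized to control ATA and DMSO.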
# [6] = tested on: HIV-1 nucleocapsid protein NCp7 (binding to TG oligonucleotide); assay: HIV Nucleocapsid (AID 346; call rule not given here;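 further: potency means the concentration at half of the fitted maximal effect; potency is for inhibitors that block NC binding and lower polarization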); details: HIV-1 NC / fluorescein-TGTGTGTG probe, fluorescence polarization
# Summary of the method: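 Fluorescence polarization readout: labelled TG4xF oligo (10 nM) with 100 nM nucleocapsid protein, high-salt (250mM NaCl) Hepes pH 7.5 buffer containing zinc and fresh reducing agents. Compounds added by pin tool; incubation 1 hr, room temperature.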
# [7] = target: Guanine nucleotide-binding protein G(i) subunit alpha-1 (Homo sapiens) (UniProt P63096); assay: qHTS Assay for Inhibitors of RGS12 GoLoco Motif Activity (Green Fluorophore) (AID 879); details: Galphai1/FITC-RGS12 GoLoco peptide, fluorescence polarization; series mostly up to 57.1 µM;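 further: negative values mean loss of peptide binding seen as reduced polarization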
# Summary of the method: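 Fluorescence polarization assay: 50 nM Gαi1 with 10 nM FITC-labeled RGS12 GoLoco peptide in 10 mM Tris pH 7.5, 150 mM NaCl, 0.1 mM GDP, 0.05% NP40, 10 min at room temperature with compound.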
# [8] = qHTS Assay for Identification of Small Molecule Antagonists for NFkB Signaling Pathway (AID 895; active means well fitted inhibition curve with a large enough effect in the signal ratio, with a control signal flat, not every such curve was filed as active; the % refers to the signal ratio; further: potency means the concentration at half of the fitted maximal effect); details: NFkB beta-lactamase reporter cells, FRET ratio 460/530; series mostly up to 38.3 µM
# Summary of the method: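 NFkB-bla ME-180 cervical carcinoma cells with beta-lactamase reporter under NFkB response element; compounds added, then TNF alpha at 10 pM final (EC50), 5 h at 37 C. LiveBLAzer substrate 2 h, room temperature; emission 460/530 nm at 405 nm excitation.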
# [9] = target: Muscarinic acetylcholine receptor M1 (Rattus norvegicus) (UniProt P08482); assay: qHTS Assay for Antagonists of Acetylcholine Muscarinic M1 Receptor: Kinetic Measurement of Intracellular Calcium Response (AID 943); details: M1-expressing cells, kinetic intracellular calcium fluorescence; series mostly up to 35.3 µM; further: nearly all actives have a fitted effect of over 75% in size; further: potency means the concentration at half of the fitted maximal effect
# Summary of the method: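 Intracellular calcium flux, recorded with Fluo-4 in a kinetic plate reader, served as signal; the response to carbachol at EC80 (100 nM final) was taken as maximal over minimal fluorescence after a 10 min compound pre-incubation in rat M1-CHO cells.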
# [10] = target: Muscarinic acetylcholine receptor M1 (Rattus norvegicus) (UniProt P08482); assay: qHTS Assay for Antagonists of Acetylcholine Muscarinic M1 Receptor: Measurement of IP-One Response (AID 944); details: CHO-M1 cells, IP-One HTRF, antagonist mode; series mostly up to 46.1 µM; further: nearly all actives have a fitted effect of over 75% in size; further: potency means the concentration at half of the fitted maximal effect
# Summary of the method: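 Steps: plate transfected CHO-M1 cells overnight; add test compound, 10 min; add carbachol (200 nM, EC80) in stimulation buffer with LiCl; incubate 30 min; add labelled IP1 tracer and anti-IP1 antibody in lysis buffer; read HTRF after 10 min.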
# [11] = target: Pyruvate kinase (Leishmania mexicana) (UniProt Q27686); assay: qHTS Validation Assay for Inhibitors of Leishmania Mexicana Pyruvate Kinase (AID 945); details: purified L. mexicana pyruvate kinase, enzyme activity, E451W mutant enzyme; series mostly up to 57.5 µM
# Summary of the method: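 qHTS eight-point titrations against 0.2 nM LmPYK (E451W) in imidazole buffer pH 7.2 with 0.5 mM PEP, 0.1 mM ADP; 1 h, room temperature. Readout: PKLight luminescence, normalized to neutral DMSO wells.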
# [12] = target: Pyruvate kinase PKM (Homo sapiens) (UniProt P14618); assay: qHTS Assay for Activators of Human Muscle Pyruvate Kinase (AID 954; active means well fitted curve in the direction sought with a large enough effect, not every such curve was filed as active); details: purified human muscle pyruvate kinase, luciferase-coupled luminescence, 1 h; series mostly up to 57.5 µM
# Summary of the method: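 Reaction: 0.1 nM purified PKM2 with 0.5 mM phosphoenolpyruvate and 0.1 mM ADP, room temperature, 1 h. Readout: luciferase-based ATP luminescence after stop reagent. Activators judged against a 0.3 nM enzyme column.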
# [13] = target: Alpha-galactosidase A (Homo sapiens) (UniProt P06280); assay: Counterscreen for Glucocerebrosidase Inhibitors: qHTS Assay for Human alpha-Galactosidase at pH 4.5 (AID 992); details: purified enzyme, fluorogenic substrate; series mostly up to 76.9 µM
# Summary of the method: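 Concentration-response curves (0.7 nM to 77 uM final) were modeled with the Hill equation to give AC50. Reactions: 2 nM enzyme, 80 uM fluorogenic alpha-galactoside, pH 4.5 citric acid buffer, 20 min, room temperature.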
# [14] = target: alpha-glucosidase (Oryza sativa, rice) (UniProt Q653V4); assay: Counterscreen for Glucocerebrosidase Inhibitors: qHTS Assay for Rice alpha-Glucosidase at pH 5.0 (AID 997); details: rice alpha-glucosidase enzyme activity; series mostly up to 76.9 µM
# Summary of the method: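 Rice alpha-glucosidase (4 nM final) with 400 uM 4-methylumbelliferyl-alpha-D-glucopyranoside in citrate buffer pH 5.0, 20 min at room temperature, stopped at pH 10; fluorescence 365/440 nm, compounds 0.7 nM–77 uM, AC50 from Hill fits.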
# [15] = target: M-phase phosphoprotein 8 (Homo sapiens) (UniProt Q99549); assay: qHTS Validation Assay for Inhibitors for MPP8 Chromodomain Interactions with Methylated Histone Tails (AID 488949); details: AlphaScreen MPP8 binding to H3K9me3 peptide; series mostly up to 114 µM; further: nearly all actives have a fitted effect of over 55% in size; further: potency means the concentration at half of the fitted maximal effect
# Summary of the method: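 AlphaScreen read-out: streptavidin donor and nickel chelate acceptor beads (final 10 ug/mL), 30 min in the dark at RT. Complex of 50 nM MPP8 and 50 nM b-H3(1-18)K9me3 peptide had been exposed to compounds for 30 min beforehand.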
# [16] = Validation screen for small molecules that induce DNA re-replication in SW480 colon adenocarcinoma cells (AID 504364); details: DNA re-replication phenotype (high-content imaging); series mostly up to 46.1 µM
# Summary of the method: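 Cells are treated 48 hr with test compound, stained 40 min with Hoechst at 37 C, and scanned for nuclear fluorescence; compounds inducing re-replication increase nuclei with elevated intensity.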
# [17] = qHTS Assay for Identification of Small Molecule Agonists for Hypoxia Response Element Signaling Pathway (AID 914; active means well fitted activation curve with a large enough effect in the signal ratio, with a control signal flat, not every such curve was filed as active; the % refers to the signal ratio); details: ME-180 (cervical carcinoma) HRE-bla reporter, beta-lactamase ratio, CoCl2, 17 h; activation: stronger effect = higher value
# Summary of the method: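 Positive modulation of EC50 CoCl2-induced hypoxia response element signaling is measured in ME-180 cells with a beta-lactamase reporter. Compounds are titrated, incubation runs 17 hours, and %Activity derives from the blue/green ratio.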
# [18] = target: RecQ-like DNA helicase BLM (Homo sapiens) (UniProt P54132); assay: qHTS Validation Assay for Inhibitors of Bloom's syndrome helicase (BLM) (AID 2364); details: BLM helicase DNA unwinding, fluorescence, in vitro; series mostly up to 57.1 µM
# Summary of the method: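 BLM 50 nM in 25 mM Tris-HCl pH 8.0, 5 mM NaCl, 2 mM MgCl2, 1 mM DTT, 0.01% Tween-20, 2.5 ug/ml poly(dI-dC); 15 min cpd preinc, RT. Start: 200 nM forked DNA + 2 mM ATP (final). TAMRA read, 2 reads 2 h apart.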
# [19] = Validation screen for small molecules that induce DNA re-replication in MCF 10A normal breast cells (AID 463097); details: MCF 10A cells, DNA re-replication phenotype imaging; series mostly up to 46.1 µM; further: nearly all actives have a fitted effect of over 60% in size
# Summary of the method: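 250 MCF 10A cells/well; compound pin-transferred; 48 hr, 37 C, 5% CO2; Hoechst 40 min; imaged 405/500-530 nm. Hits = more high-intensity nuclei.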
# [20] = qHTS Assay for Identification of Small Molecule Agonists for Thrombopoietin (TPO) Signaling Pathway (AID 917); details: TPO signaling pathway reporter cells, agonist qHTS; series mostly up to 38.5 µM
# Summary of the method: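 Activators of TPO signaling were sought in murine Ba/F3 cells transfected with the human receptor, using a luciferase gene driven by the Glycoprotein IIb promoter; 24-hr compound exposure at 37 C alongside 26 pM TPO, in IL-3-free medium.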
# Chain of Muscarinic acetylcholine receptor M1 (Rattus norvegicus) (P08482 whole entry, looked up): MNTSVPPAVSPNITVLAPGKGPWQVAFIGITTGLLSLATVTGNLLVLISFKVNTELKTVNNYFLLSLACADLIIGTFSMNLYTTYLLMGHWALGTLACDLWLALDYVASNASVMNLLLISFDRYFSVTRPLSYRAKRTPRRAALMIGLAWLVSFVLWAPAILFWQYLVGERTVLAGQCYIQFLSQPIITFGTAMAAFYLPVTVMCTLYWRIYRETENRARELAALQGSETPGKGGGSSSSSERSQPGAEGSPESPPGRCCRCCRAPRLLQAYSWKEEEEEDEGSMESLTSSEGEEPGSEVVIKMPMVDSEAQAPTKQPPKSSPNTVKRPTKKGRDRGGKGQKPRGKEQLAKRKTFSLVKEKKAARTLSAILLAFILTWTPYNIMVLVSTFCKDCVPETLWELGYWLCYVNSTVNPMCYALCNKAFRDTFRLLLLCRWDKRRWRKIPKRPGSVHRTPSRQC
# Chain of Lysosomal acid glucosylceramidase (Homo sapiens) (P04062 whole entry, looked up): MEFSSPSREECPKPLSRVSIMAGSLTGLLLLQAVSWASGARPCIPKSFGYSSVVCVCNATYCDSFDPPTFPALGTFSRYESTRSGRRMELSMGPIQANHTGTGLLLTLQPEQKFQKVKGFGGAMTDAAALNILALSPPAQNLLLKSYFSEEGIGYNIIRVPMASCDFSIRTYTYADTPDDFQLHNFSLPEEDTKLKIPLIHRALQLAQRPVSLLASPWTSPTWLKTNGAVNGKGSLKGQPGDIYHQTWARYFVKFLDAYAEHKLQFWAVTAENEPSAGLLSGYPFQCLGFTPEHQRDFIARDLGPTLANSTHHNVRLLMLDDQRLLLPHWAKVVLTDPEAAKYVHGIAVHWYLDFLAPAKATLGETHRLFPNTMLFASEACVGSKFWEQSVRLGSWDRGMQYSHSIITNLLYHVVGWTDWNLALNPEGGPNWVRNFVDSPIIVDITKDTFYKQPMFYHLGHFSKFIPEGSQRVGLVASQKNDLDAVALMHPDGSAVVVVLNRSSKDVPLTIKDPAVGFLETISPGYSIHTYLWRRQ
# Chain of Rap guanine nucleotide exchange factor 3 (Homo sapiens) (O95398 whole entry, looked up): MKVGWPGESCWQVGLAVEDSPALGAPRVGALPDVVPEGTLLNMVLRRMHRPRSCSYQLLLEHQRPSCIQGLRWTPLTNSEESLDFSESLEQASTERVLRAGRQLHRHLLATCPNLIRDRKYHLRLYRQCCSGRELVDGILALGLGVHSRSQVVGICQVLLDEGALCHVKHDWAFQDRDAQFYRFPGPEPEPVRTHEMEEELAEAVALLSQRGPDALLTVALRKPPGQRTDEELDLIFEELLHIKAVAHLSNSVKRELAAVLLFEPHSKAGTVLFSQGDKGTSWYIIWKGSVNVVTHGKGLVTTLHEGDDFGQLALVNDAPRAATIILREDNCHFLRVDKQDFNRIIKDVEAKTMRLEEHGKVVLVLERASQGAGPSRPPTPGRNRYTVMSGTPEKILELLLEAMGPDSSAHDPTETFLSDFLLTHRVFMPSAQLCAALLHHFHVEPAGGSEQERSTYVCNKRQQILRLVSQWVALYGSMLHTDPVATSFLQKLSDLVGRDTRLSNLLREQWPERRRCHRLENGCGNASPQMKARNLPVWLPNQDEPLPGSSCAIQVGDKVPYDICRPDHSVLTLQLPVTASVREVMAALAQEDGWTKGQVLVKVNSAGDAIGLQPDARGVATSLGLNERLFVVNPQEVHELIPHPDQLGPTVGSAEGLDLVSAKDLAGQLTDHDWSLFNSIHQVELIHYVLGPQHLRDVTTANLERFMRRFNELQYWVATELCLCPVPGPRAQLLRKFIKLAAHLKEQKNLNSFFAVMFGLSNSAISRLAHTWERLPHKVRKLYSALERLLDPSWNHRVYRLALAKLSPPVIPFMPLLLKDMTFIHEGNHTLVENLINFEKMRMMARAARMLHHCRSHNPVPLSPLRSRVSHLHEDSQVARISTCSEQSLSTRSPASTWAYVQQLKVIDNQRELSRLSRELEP
# Chain of M-phase phosphoprotein 8 (Homo sapiens) (Q99549 whole entry, looked up): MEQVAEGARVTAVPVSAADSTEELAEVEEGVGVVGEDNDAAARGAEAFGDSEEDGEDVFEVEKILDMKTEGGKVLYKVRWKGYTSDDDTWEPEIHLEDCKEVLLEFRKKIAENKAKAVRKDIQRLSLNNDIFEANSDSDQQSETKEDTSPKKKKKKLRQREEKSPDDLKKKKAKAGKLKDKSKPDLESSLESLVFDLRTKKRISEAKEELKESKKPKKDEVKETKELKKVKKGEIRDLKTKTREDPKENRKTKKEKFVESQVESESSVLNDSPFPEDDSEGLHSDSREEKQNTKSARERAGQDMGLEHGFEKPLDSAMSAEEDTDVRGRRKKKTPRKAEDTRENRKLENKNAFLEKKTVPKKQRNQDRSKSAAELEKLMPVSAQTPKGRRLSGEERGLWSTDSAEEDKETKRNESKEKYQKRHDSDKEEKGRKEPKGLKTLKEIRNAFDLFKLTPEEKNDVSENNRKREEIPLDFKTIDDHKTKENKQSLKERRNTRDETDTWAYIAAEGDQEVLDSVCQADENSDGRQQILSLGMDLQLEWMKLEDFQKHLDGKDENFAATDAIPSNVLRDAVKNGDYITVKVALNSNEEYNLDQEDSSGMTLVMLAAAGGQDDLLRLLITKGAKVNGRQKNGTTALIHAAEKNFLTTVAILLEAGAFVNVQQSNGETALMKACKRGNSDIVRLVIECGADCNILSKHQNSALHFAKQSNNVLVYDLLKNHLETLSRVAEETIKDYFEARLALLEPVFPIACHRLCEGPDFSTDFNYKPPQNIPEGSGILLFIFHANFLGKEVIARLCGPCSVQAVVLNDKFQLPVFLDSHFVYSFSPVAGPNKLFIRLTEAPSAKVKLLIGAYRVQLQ
# Chain of Cytochrome P450 3A4 (Homo sapiens) (P08684 whole entry, looked up): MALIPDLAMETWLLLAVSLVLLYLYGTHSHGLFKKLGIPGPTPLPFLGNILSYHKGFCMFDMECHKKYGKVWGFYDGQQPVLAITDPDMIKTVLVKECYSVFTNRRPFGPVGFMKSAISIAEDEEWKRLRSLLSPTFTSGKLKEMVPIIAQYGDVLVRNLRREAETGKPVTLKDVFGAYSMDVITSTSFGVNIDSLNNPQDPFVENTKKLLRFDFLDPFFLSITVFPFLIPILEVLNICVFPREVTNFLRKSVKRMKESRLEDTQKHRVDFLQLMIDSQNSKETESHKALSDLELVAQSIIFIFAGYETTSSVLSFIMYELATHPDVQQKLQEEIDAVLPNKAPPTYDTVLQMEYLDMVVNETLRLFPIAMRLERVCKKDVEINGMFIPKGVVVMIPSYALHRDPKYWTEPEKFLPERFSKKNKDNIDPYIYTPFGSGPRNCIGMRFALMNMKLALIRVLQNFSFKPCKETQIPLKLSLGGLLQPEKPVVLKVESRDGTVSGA
# Chain of RecQ-like DNA helicase BLM (Homo sapiens) (P54132 whole entry, looked up): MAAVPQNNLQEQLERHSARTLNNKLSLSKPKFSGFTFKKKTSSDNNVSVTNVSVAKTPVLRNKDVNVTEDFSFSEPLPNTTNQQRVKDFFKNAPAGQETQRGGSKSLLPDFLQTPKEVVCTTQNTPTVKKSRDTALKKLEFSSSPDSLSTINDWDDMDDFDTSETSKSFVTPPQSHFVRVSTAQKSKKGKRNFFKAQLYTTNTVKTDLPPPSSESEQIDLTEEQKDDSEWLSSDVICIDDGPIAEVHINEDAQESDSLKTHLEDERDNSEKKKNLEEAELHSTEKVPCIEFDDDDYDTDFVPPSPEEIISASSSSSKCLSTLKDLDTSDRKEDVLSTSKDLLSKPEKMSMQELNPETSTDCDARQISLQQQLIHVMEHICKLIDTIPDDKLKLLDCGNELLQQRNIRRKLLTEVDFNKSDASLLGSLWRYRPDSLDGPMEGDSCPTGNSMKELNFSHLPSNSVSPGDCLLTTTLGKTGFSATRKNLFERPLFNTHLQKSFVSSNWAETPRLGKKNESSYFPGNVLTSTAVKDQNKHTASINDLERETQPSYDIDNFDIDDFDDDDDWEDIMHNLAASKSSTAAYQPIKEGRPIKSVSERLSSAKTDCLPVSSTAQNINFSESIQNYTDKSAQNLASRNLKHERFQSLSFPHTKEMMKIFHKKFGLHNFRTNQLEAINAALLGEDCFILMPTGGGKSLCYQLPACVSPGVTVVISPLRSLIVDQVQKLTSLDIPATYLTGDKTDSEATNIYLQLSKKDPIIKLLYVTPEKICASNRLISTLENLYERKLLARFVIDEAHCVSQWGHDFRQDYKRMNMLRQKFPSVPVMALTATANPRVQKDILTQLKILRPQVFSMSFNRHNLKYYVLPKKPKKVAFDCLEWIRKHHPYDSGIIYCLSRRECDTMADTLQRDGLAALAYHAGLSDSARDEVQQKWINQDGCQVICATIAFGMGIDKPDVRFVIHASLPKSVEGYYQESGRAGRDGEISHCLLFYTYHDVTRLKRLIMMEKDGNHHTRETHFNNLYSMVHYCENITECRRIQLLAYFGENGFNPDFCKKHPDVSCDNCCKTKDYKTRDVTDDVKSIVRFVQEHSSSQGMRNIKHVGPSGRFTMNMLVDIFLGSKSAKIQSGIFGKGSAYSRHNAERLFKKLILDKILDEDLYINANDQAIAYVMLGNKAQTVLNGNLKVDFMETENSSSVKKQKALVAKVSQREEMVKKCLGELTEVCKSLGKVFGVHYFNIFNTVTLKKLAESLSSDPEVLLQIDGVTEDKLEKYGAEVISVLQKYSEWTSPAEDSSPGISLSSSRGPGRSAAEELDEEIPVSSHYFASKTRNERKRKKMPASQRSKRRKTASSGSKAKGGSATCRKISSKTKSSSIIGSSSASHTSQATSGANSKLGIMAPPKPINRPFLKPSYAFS
# Chain of Guanine nucleotide-binding protein G(i) subunit alpha-1 (Homo sapiens) (P63096 whole entry, looked up): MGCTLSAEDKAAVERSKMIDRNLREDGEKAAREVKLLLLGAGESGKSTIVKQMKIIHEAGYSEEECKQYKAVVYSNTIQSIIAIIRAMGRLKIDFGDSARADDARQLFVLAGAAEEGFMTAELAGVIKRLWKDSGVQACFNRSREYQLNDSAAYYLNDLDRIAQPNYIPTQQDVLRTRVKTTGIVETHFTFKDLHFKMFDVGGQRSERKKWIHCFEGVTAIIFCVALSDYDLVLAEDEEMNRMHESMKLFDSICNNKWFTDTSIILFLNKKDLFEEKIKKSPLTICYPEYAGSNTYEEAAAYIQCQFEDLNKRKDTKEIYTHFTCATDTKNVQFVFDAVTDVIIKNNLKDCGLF
compound,measurement,setting,value
O=C(Oc1ccccc1)N1CCC[C@@]2(CCN(C(c3ccccc3)c3ccccc3)C2)C1,Potency,[1],> 11.4 µM
N#Cc1cccc(NC(=O)N2CC[C@@]3(CCCN(C(=O)Oc4ccccc4)C3)C2)c1,Potency,[1],> 11.4 µM
CC1=NCCc2c1[nH]c1cc(O)ccc21,Potency,[2],inactive
same,Potency,[3],inactive
same,Potency,[4],inactive
same,Potency,[5],inactive
Clc1ccccc1-c1cncnc1NCCc1cnc[nH]1,Potency,[6],> 20 µM
same,Potency,[2],0.501 µM (active)
O=C(Oc1ccccc1)N1CCC2(CCCN(Cc3nccs3)C2)CC1,Potency,[6],> 20 µM
O=C(Oc1ccccc1)N1CCC2(CC1)CCN(C(c1ccccc1)c1ccccc1)CC2,Potency,[6],> 20 µM
C=C(C)C1Cc2c(ccc3c(=O)c4c(oc23)COc2cc(OC)c(OC)cc2-4)O1 (stereo not given),Potency,[2],inactive
same,Potency,[3],inactive
COc1cc2occc2c2oc(=O)ccc12,Potency,[3],inactive
same,Potency,[4],inactive
O=C(Oc1ccccc1)N1CCC[C@@]2(CCN(Cc3cc(C(F)(F)F)cc(C(F)(F)F)c3)C2)C1,Potency,[6],> 20 µM
O=C(Oc1ccccc1)N1CCC[C@@]2(CCN(Cc3ccccc3)C2)C1,Potency,[1],> 11.4 µM
O=C(Nc1ccccc1)N1CCC2(CC1)CCN(C(=O)Oc1ccccc1)CC2,Potency,[6],> 20 µM
CC(C)CN1CCCC2(CCN(C(=O)Oc3ccccc3)CC2)C1,Potency,[6],> 20 µM
O=C(OC1CCN(CCCl)CC1)C(c1ccccc1)c1ccccc1,outcome,[7],inactive
same,Potency,[8],2.51 µM (active)
same,Potency,[9],0.112 µM (active)
same,Potency,[10],0.562 µM (active)
same,Potency,[11],inactive
same,outcome,[12],inactive
same,outcome,[13],inactive
same,outcome,[14],inactive
same,Potency,[15],inactive
same,outcome,[16],inactive
same,Potency,[5],inactive
O=C(Nc1ccccc1)N1CC2(CCN(C(=O)Oc3ccccc3)CC2)C1,Potency,[6],> 20 µM
same,Potency,[1],> 11.4 µM
same,activation,[17],-6.7%
COc1ccc(NC(=O)N2CC[C@@]3(CCCN(C(=O)Oc4ccccc4)C3)C2)cc1,Potency,[6],> 20 µM
same,Potency,[1],> 11.4 µM
CC(C)CN1CC[C@@]2(CCCN(C(=O)Oc3ccccc3)C2)C1,Potency,[6],> 20 µM
same,activation,[17],-4.64%
O=C(Nc1cccc(F)c1)N1CCCC2(CCN(C(=O)Oc3ccccc3)CC2)C1,Potency,[6],> 20 µM
CCCN1CCc2cc(O)cc3c2C1Cc1ccc(O)c(O)c1-3 (stereo not given),outcome,[18],inactive
same,Potency,[19],inactive
same,Potency,[15],31.6 µM (active)
O=C(Oc1ccccc1)N1CCC2(CCN(Cc3nccs3)CC2)CC1,Potency,[2],inactive
C[C@]12CC[C@H](O)CC1=CCC1C2CC[C@]2(C)C(=O)CC[C@@H]12 (stereo not given in full),outcome,[18],inactive
same,Potency,[19],inactive
same,Potency,[15],inactive
same,outcome,[16],inactive
CCCN1CCc2cccc3c2C1Cc1ccc(O)c(O)c1-3 (stereo not given),outcome,[18],inactive
same,Potency,[15],20 µM (active)
same,outcome,[16],inactive
CNCC[C@@H](Oc1ccc(C(F)(F)F)cc1)c1ccccc1,Potency,[19],inactive
CC(=O)OC1CC2C(C)(C)C(=O)C=C[C@]2(C)C2CC[C@]3(C)C(=CC(=O)OC3c3ccoc3)[C@]12C (stereo not given in full),Potency,[5],inactive
O=C1c2ccccc2-c2cccc3cccc1c23,Potency,[5],inactive
COc1ccc(OC)c([C@H](O)[C@H](C)N)c1,outcome,[7],inactive
same,Potency,[8],inactive
same,outcome,[20],inactive
same,Potency,[9],inactive
same,Potency,[10],inactive
same,Potency,[11],inactive
same,outcome,[12],inactive
same,outcome,[13],inactive
same,outcome,[14],inactive

# From PubChem BioAssay (NCATS)
